# Most compounds without a hit are left out; they make up all but 0.84% or so of the library.
# p97 ATPase inh: blocks human p97 ATPase activity | P55072 | recombinant p97 ATPase, Kinase-Glo ATP luminescence, 3 h | inhibition, % at 8 µM | 220,000 compounds, 0.42% hits; in the data active = inhibition above about 15%;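 note: 0% = DMSO vehicle and 100% = wells lacking enzyme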
# S1P3 antag: blocks the human S1P3 receptor. inhibition, % at 4.98 µM. 170,000 compounds, 0.27% hits. Q99500. CHO S1P3 NFAT-BLA reporter, FRET fluorescence, antagonist mode;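 active = inhibition above the plate cutoff, the mean inhibition of test wells on that plate plus 3 SD, cut at about 28% in these data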;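 note: cells challenged with S1P at its EC80 of 0.8 µM; blue over green emission ratio from cleaved BLA substrate after 4 h stimulation; 0% = S1P-stimulated wells and 100% = unstimulated DMSO-only wells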
# G6PDH counter-1: inhibits Leuconostoc G6PDH, flagging false hits in G6PDH-based assays. inhibition, % at 5 µM. Purified L. mesenteroides G6PDH, diaphorase/resazurin coupled fluorescence, 45 min. 200,000 compounds, 0.12% hits; in the data active = inhibition above about 50%
# Tb hexokinase: T. brucei hexokinase 1 inhibition. AID 1430. recombinant TbHK1, G6PDH-coupled NADH A340. 220,000 compounds, 0.11% hits. inhibition, % at 10 µM;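 active = inhibition of 50% or more in the single-dose primary screen; inactive = inhibition below 50%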
# DTT redox prof: compounds producing H2O2 with reducing agent – biochemical, NIH compound library profiling, artefact control for MLSCN library redox annotation, primary screen; AID 878; 200,000 compounds, 0.03% hits; activation, % at 10 µM; DTT-dependent redox cycling H2O2, phenol red/HRP absorbance; 100% = 100 µM peroxide control, 0% = buffer;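 active = activation of at least 50% relative to the plate's high and low controls in the primary single-dose screen; inactive = activation below 50%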;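 note: compound incubated with DTT at 0.8 mM final as the reducing agent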
# G6PDH counter-2: inhibits Leuconostoc G6PDH, counter-screen for TbHK1 inhibitors. shares compounds with Tb hexokinase. purified G6PDH, NADH absorbance, 1 h. inhibition, % at 10 µM. 210 compounds, 7% hits;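 active = at least 50% inhibition in the glucose-6-phosphate dehydrogenase coupled counterscreen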
# TbHK1 rescreen: T. brucei hexokinase 1 inhibition, rescreen | shares compounds with Tb hexokinase | recombinant TbHK1, G6PDH-coupled NADH A340 absorbance | inhibition, % at 10 µM | 210 compounds, 10% hits;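 active = inhibition of at least 50% in both of the two screening runs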;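 note: 0% and 100% set by the maximum and minimum signal control wells on each plate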
# p97 confirm: human p97 ATPase inhibition, confirmation; shares compounds with p97 ATPase inh; recombinant p97 ATPase, Kinase-Glo ATP luminescence; inhibition, % at 8 µM; 760 compounds, 44% hits; AID 1517;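 active = percent inhibition of p97 ATPase above a set limit, the primary screen's mean plus 3 SD, cut at about 15% in these data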;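 note: 0% = DMSO wells and 100% = wells lacking p97 protein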
# Numbers without * were called inactive; . = no result shown.
SMILES,p97 ATPase inh,S1P3 antag,G6PDH counter-1,Tb hexokinase,DTT redox prof,p97 confirm,others
O=c1[nH]c(=O)n(CCC2=CCCCC2)c(O)c1C=NCc1cccnc1,-6.5,14.3,27.3,56.1*,0.3,.,G6PDH counter-2=-8.9;TbHK1 rescreen=-6.0
OC(c1ccccc1)(c1ccc(Cl)cc1)C1CN2CCC1CC2 (centres undefined),16.2*,0.8,.,4.3,.,9.6,
COc1cc(C(c2c(C)[nH]n(-c3ccccc3)c2=O)c2c(C)[nH]n(-c3ccccc3)c2=O)cc(OC)c1OC,20.3*,.,16.9,-10.8,-6.7,7.3,
CC(C)OC(=O)c1c(N)n(CC2CCCO2)c2nc3ccccc3nc12 (centres undefined),26.5*,3.3,-20.4,-15.4,-0.5,0.2,
CC(C)C1(C)N=C(c2nc3ccccc3cc2C(=O)O)NC1=O (centres undefined),5.6,-17.3,-0.3,1.5,2.2,.,
O=C1NC(=O)[C@]2(Cc3ccccc3N3CCN(c4ccccc4)CC32)C(=O)N1c1ccccc1 (some centres undefined),5.0,7.3,4.1,-10.4,-0.6,.,
CCOc1ccc(-n2c(O)c(C=Nc3ccc(N(CC)CC)cc3)c(=O)[nH]c2=O)cc1,6.4,.,3.5,-5.4,-0.8,.,
COC(=O)c1nc(-c2ccc3c(n2)C(=O)C(N)=C(OC)C3=O)c(N)c(-c2ccc(OC)c(OC)c2O)c1C,16.9*,-5.5,.,-7.8,.,33.6*,
CN(C)[C@@H]1C(=O)C(C(N)=O)=C(O)[C@@]2(O)C(=O)C3=C(O)c4c(O)cccc4[C@@](C)(O)[C@H]3[C@H](O)[C@@H]12,18.6*,1.2,40.6,-1.6,2.6,39.7*,
CC(C)CCOC(=O)c1c(N)n(CC2CCCO2)c2nc3ccccc3nc12 (centres undefined),2.5,12.9,2.4,-9.4,-0.3,.,
O=c1c2ccccc2nc(-c2ccoc2)n1-c1ccccc1,-1.8,.,-5.0,-29.3,-0.2,.,
